Test results as given in PubChem BioAssay (NCATS).
“And” between values parts separate entries of the source, which are not always exact repeats. Equal entries are not always repeated. Records with an inconclusive call do not appear. The source made the active and inactive calls. Calls come from the whole dose curve; as a rule, active = well fitted curve in the direction sought with a large enough effect; inconclusive = small, poorly fitted or top-dose-only effect, or another doubt; inactive = no such curve, though single readings can be large; an effect the other way counts as inactive or inconclusive.

Assays:
[1] = target: Cellular tumor antigen p53 (Homo sapiens) (UniProt P04637); assay: Primary qHTS for small molecule compounds that upregulate eGFP-tagged delta133p53alpha (in N-terminal) cells. (AID 2060322); details: NCI-H358 eGFP-delta133p53alpha fluorescence, 24 h; activation: stronger effect = higher value; note: nearly all actives have a fitted effect of over 75% in size; note: potency is the fitted concentration of half-maximal effect;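 for activation: cells pre-induced with doxycycline then dosed without doxycycline; series mostly up to about 56 µM; 0% = DMSO vehicle and 100% = reference activator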
Outline: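 NCI-H358 cells pre-induced 24 h with 10 ng/ml doxycycline for eGFP-delta133p53alpha, plated dox-free and exposed 24 h at 37C to titrated compounds. Fixed, Hoechst-stained; gated GFP peak intensity by laser scanning cytometry, normalized to DMSO (0%) and 57.5 uM 5-azacytidine (100%).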

[2] = target: Aldehyde dehydrogenase, mitochondrial (Homo sapiens) (UniProt P05091); assay: qHTS for Inhibitors of the Aldehyde Dehydrogenase Family (ALDH2) Primary screen (AID 2061308);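 note: plate controls were vehicle for no effect and reference inhibitor for full effect; nearly all actives have a fitted effect of over 55% in size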
[3] = target: Retinaldehyde dehydrogenase 3 (Homo sapiens) (UniProt P47895); assay: qHTS for Inhibitors of the Aldehyde Dehydrogenase Family (ALDH1A3) Primary screen (AID 2061315);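 note: plate controls were DMSO vehicle for no effect and reference inhibitor for full effect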
[4] = BET inhibitor-based combinations targeting novel dependencies in MECOM-rearranged (r) AML: SET-2 cell line (AID 2202231); details: SET-2 AML cells viability, CellTiter-Glo luminescence, 48 h; viability: stronger effect = lower value, concentration not given here; note: nearly all actives have a fitted effect of over 35% in size; note: potency is the fitted concentration of half-maximal effect;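 for viability: plate controls were DMSO treated cells for no effect and wells without cells for full effect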
Outline: (§1)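 A 48 hr incubation preceded viability reading by CellTiter-Glo, with 15 min room-temperature development. Dose series had 11 points; normalization used DMSO and empty wells; AUC was computed and mean-centered per line as Z-AUC.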

[5] = BET inhibitor-based combinations targeting novel dependencies in MECOM-rearranged (r) AML: OCI-AML3 cell line (AID 2202232); details: Potency: OCI-AML3 viability; note: nearly all actives have a fitted effect of over 35% in size; note: potency is the fitted concentration of half-maximal effect;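 for viability (% of control): series mostly up to about 46 µM; plate controls were DMSO vehicle wells for no effect and wells without cells for full effect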
Outline: as §1

[6] = BET inhibitor-based combinations targeting novel dependencies in MECOM-rearranged (r) AML: MV-4-11 cell line (AID 2202233); note: nearly all actives have a fitted effect of over 45% in size; note: potency is the fitted concentration of half-maximal effect;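 for viability, % of control: plate controls were DMSO for no effect and blank wells for full effect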
Outline: (§2)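 Each compound is tested in an 11-point concentration series against 500 seeded cells/well for 48 hr. The luminescent viability signal is normalized to DMSO and blank wells, then reduced to AUC and a cell-line-centred Z-AUC.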

[7] = BET inhibitor-based combinations targeting novel dependencies in MECOM-rearranged (r) AML: HNT-34 cell line (AID 2202234); note: nearly all actives have a fitted effect of over 35% in size; note: potency is the fitted concentration of half-maximal effect;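 for viability (% of control): plate controls were vehicle wells for no effect and cell-free wells for full effect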
Outline: as §2

[8] = BET inhibitor-based combinations targeting novel dependencies in MECOM-rearranged (r) AML: UCSD-AML1 cell line (AID 2202235); note: nearly all actives have a fitted effect of over 40% in size; note: potency is the fitted concentration of half-maximal effect;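 for viability (% of control): series mostly up to about 46 µM; plate controls were DMSO vehicle wells for no effect and blank wells for full effect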
Outline: as §2

[9] = BET inhibitor-based combinations targeting novel dependencies in MECOM-rearranged (r) AML: AML-191 cell line (AID 2202236; note: nearly all actives have a fitted effect of over 35% in size; note: potency is the fitted concentration of half-maximal effect;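 for viability (% of control): plate controls were vehicle wells for no effect and wells without cells for full effect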)
Outline: as §1

[10] = BET inhibitor-based combinations targeting novel dependencies in MECOM-rearranged (r) AML: AML-194 cell line (AID 2202237; note: nearly all actives have a fitted effect of over 40% in size; note: potency is the fitted concentration of half-maximal effect;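 for viability (% of control): plate controls were vehicle wells for no effect and wells without cells for full effect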)
Outline: as §1

Cellular tumor antigen p53 (Homo sapiens), sequence (P04637 whole entry, looked up): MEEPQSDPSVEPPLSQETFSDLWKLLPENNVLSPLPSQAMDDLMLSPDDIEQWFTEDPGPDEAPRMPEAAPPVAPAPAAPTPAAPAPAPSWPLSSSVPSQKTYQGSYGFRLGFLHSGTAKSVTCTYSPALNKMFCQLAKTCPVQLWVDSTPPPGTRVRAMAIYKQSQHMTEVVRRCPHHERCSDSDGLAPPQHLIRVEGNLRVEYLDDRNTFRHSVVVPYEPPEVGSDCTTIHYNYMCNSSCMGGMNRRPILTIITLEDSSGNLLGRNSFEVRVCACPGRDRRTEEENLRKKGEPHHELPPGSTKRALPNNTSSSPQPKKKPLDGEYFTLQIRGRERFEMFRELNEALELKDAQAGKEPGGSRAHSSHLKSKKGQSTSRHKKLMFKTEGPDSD

Cc1cc(O)c(-c2ccc([C@@H](C)CN(C)C)cc2)c2c1[nH]c(=O)c1sccc12
active: Potency [1] 0.301 µM | Potency [4] 0.148 µM | Potency [5] 132 nM | Potency [6] 83.3 nM | Potency [7] 148 nM | Potency [8] 93.4 nM | Potency [9] 118 nM | Potency [10] 417 nM
inactive: Potency [2] | Potency [3]

CC(C)c1c2cc(-c3ccnc(NC4CCC(NC5CCOCC5)CC4)n3)ccc2nn1C (stereo not given)
inactive: Potency [2] | Potency [3]
active: Potency [1] 0.478 µM | Potency [4] 0.296 µM | Potency [5] 209 nM | Potency [6] 93.4 nM | Potency [7] 235 nM | Potency [8] 118 nM | Potency [9] 166 nM | Potency [10] 417 nM

Cc1[nH]c2ccc(F)cc2c1-c1nc2c3cccnc3c3ncccc3c2[nH]1
active: Potency [4] 2.7 µM | Potency [5] 679 nM | Potency [6] 605 nM | Potency [7] 679 nM | Potency [8] 679 nM | Potency [9] 539 nM | Potency [10] 762 nM
inactive: activation [1] -1% | Potency [2] | Potency [3]

CN[C@@H](C)[C@H]1[C@H](O)C[C@@]2(C)[C@@H]3CC[C@H]4C(C)(C)[C@@H](NC)CC[C@@]45C[C@@]35CC[C@]12C
inactive: activation [1] -17.2% and -1.67% | activity change, negative = inhibition [2] 0.631% [at 11.2 µM] | activity change, negative = inhibition [3] 0.124% [at 11.2 µM] | viability [4] 106% | viability (% of control) [5] 106% [at 8.46 µM] | viability, % of control [6] 115% [at 8.46 µM] | viability (% of control) [7] 103% [at 8.46 µM] | viability (% of control) [8] 111% [at 8.46 µM] | viability (% of control) [9] 95.8% [at 8.46 µM] | viability (% of control) [10] 117% [at 8.46 µM]

O=C(O)[C@H](CC(=O)N1C[C@H]2CCCC[C@H]2C1)Cc1ccccc1
inactive: activation [1] 38.3% | Potency [2] | Potency [3] | viability [4] 105% | Potency [5] | Potency [6] | Potency [7] | Potency [8] | Potency [9] | Potency [10]

Cc1nc(-c2cccnc2)sc1C(=O)Nc1ccccc1-c1cn2c(CN3CCOCC3)csc2n1
inactive: activation [1] 17.9% | Potency [2] | Potency [3] | viability [4] 115% | Potency [5] | Potency [6] | Potency [7] | Potency [8] | Potency [9] | Potency [10]

CO[C@@H]1COCC[C@@H]1N[C@@H]1CC[C@@](C(=O)N2CCc3ncc(C(F)(F)F)cc3C2)(C(C)C)C1
inactive: activation [1] -7.67% and -27.6% | Potency [2] | Potency [3] | viability [4] 122% | Potency [5] | Potency [6] | Potency [7] | Potency [8] | Potency [9] | Potency [10]

O=C(O)CCCCCC(=O)NN=C1CCCC1
inactive: activation [1] -11% | Potency [2] | Potency [3] | viability [4] 108% | Potency [5] | Potency [6] | Potency [7] | Potency [8] | Potency [9] | Potency [10]

CCOc1cc2ncc(C#N)c(Nc3ccc(F)c(Cl)c3)c2cc1NC(=O)/C=C/CN(C)C
inactive: Potency [2] | Potency [3]
active: Potency [1] 13.5 µM | Potency [4] 5.9 µM | Potency [5] 4170 nM | Potency [6] 934 nM | Potency [7] 296 nM | Potency [8] 1480 nM | Potency [9] 4680 nM | Potency [10] 5250 nM

CNC(=O)c1ccc(Nc2ncc(C(F)(F)F)c(NCc3nccnc3N(C)S(C)(=O)=O)n2)cc1
inactive: Potency [2] | Potency [3]
active: Potency [1] 12 µM | Potency [4] 3.32 µM | Potency [5] 4680 nM | Potency [6] 296 nM | Potency [7] 1860 nM | Potency [8] 2630 nM | Potency [9] 2950 nM | Potency [10] 3720 nM

Nc1cc(C(F)(F)F)c(-c2cc(N3CCOCC3)nc(N3CCOCC3)n2)cn1
inactive: Potency [2] | Potency [3]
active: Potency [1] 1.69 µM | Potency [4] 4.17 µM | Potency [5] 1860 nM | Potency [6] 2350 nM | Potency [7] 1660 nM | Potency [8] 1180 nM | Potency [9] 2090 nM | Potency [10] 1860 nM

Cc1[nH]nc(C(F)(F)F)c1Cc1sc2c(c1C(=O)N1C[C@](C)(O)CO1)c(=O)n(C)c(=O)n2C(C)C
inactive: activation [1] -10.3% | Potency [2] | Potency [3] | viability [4] 110% | Potency [5] | Potency [6] | Potency [7] | Potency [8] | Potency [9] | Potency [10]
